± gives the standard deviation of the averaged measurements.
Assays:
DLD1 [1] = assay: cell viability (CellTiter-Glo) relative to plate median (fraction of plate median); higher = more viable cells; conditions: 5 µM; treatment time 24 h; reporter: 7TFP
Procedure, shortened: (§1)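 Library compounds, at a final 5 µM, stayed on reporter cells for 24 h. The cells were colorectal cancer lines stably transduced with lentiviral TCF/Wnt firefly luciferase reporters, seeded in 384-well plates 24 h before dosing. Firefly luciferase or CellTiterGlo luminescence from parallel plates was normalised to the plate median in webcellHTS2 (additive, no log transformation), and two independent replicates were averaged.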

HCT116 = assay: as above; conditions: 5 µM; treatment time 24 h; reporter: TCF4/Wnt
Procedure, shortened: as §1

SW480 [2] = assay: as above; conditions: 5 µM; treatment time 24 h; reporter: 7TFP
Procedure, shortened: as §1

DLD1 [3] = assay: TCF/Wnt firefly luciferase reporter signal relative to plate median (fraction of plate median); higher = higher Wnt reporter signal; conditions: 5 µM; treatment time 24 h; reporter: 7TFP
Procedure, shortened: as §1

SW480 [4] = assay: as above; conditions: 5 µM; treatment time 24 h; reporter: 7TFP
Procedure, shortened: as §1

SMILES	cell viability (DLD1 [1])	cell viability (HCT116)	cell viability (SW480 [2])	TCF/Wnt firefly luciferase reporter signal (DLD1 [3])	TCF/Wnt firefly luciferase reporter signal (SW480 [4])
CC(CC(C(N)=O)(c1ccccc1)c1ccccc1)N(C)C (stereo not given)	0.995 ± 0.022	1.08 ± 0.035	1.01 ± 0.026	1 ± 0.014	1.01 ± 0.028
CC[C@@]1(O)C[C@H](O)c2c(cc3c(c2O)C(=O)c2c(O)ccc(O)c2C3=O)[C@H]1C(=O)OC	1.02 ± 0.067	1.05 ± 0.035	1.01 ± 0.03	1.08 ± 0.021	0.908 ± 0.12
O=C(NC(=O)c1c(F)cccc1F)Nc1ccc(Cl)cc1	1.01 ± 0.021	0.939 ± 0.07	1.01 ± 0.016	0.914 ± 0.18	0.876 ± 0.044
C[C@@H]1C[C@@H]([C@H](O)CC2CC(=O)NC(=O)C2)C(=O)[C@@H](C)C1	0.892 ± 0.059	0.5955 ± 0.0035	0.967 ± 0.076	0.387 ± 0.088	0.665 ± 0.15
CC(=O)O[C@H]1C[C@@H]2CC[C@@H]3[C@H](CC[C@@]4(C)[C@H]3C[C@H]([N+]3(C)CCCCC3)[C@@H]4OC(C)=O)[C@@]2(C)C[C@@H]1[N+]1(C)CCCCC1	0.9865 ± 0.0064	1.03 ± 0.062	0.963 ± 0.011	1.01 ± 0.093	0.9685 ± 0.0078
CC(=O)O[C@H]1C(=O)[C@@]2(C)[C@H]([C@H](OC(=O)c3ccccc3)[C@]3(O)C[C@H](O)C(C)=C1C3(C)C)[C@]1(OC(C)=O)CO[C@@H]1C[C@@H]2O	0.951 ± 0.013	1.04 ± 0.021	0.9845 ± 0.0078	0.95 ± 0.028	0.887 ± 0.076
C[N+]1(C)CCCC(OC(=O)C(O)(c2ccccc2)c2ccccc2)C1 (stereo not given)	0.965 ± 0.036	0.936 ± 0.063	1.01 ± 0.014	1.05 ± 0.014	0.957 ± 0.043
C[C@@H]1C[C@H](C)C[C@H](C)[C@@H](O)CC(=O)O[C@H]([C@@H]2CCC[C@H]2C(=O)O)C/C=C/C=C(/C#N)[C@H](O)[C@@H](C)C1 [Borrelidin]	0.894 ± 0.067	0.817 ± 0.18	1.01 ± 0.02	0.989 ± 0.059	1.06 ± 0.095
CC(C)CC(N(C)C)C1(c2ccc(Cl)cc2)CCC1 (stereo not given)	0.917 ± 0.072	0.924 ± 0.013	1.02 ± 0.042	0.991 ± 0.042	0.87 ± 0.073
CC(=O)OC1CCC23C(=O)OC45CCC(C6=CC(=O)OC6)C4(C)CCC2C5CCC3(O)C1 (stereo not given)	0.688 ± 0.011	0.397 ± 0.066	0.7175 ± 0.0021	0.202 ± 0.05	0.389 ± 0.011
C=C(C)[C@H]1Cc2c(ccc3c2O[C@@H]2COc4cc(OC)c(OC)cc4[C@@H]2C3=O)O1	0.851 ± 0.054	0.637 ± 0.11	1.01 ± 0.05	0.738 ± 0.04	0.753 ± 0.17
CCCC(=O)O[C@@H]1[C@@H](C)[C@@]2(O)[C@@H](C=C(CO)C[C@]3(O)C(=O)C(C)=C[C@@H]23)[C@@H]2C(C)(C)[C@]12OC(=O)CCC	0.9955 ± 0.0021	0.991 ± 0.069	1.02 ± 0.033	1.03 ± 0.1	0.984 ± 0.0085
C=C[C@@H]1C2=CCOC(=O)C2=CO[C@H]1O[C@@H]1O[C@H](CO)[C@@H](O)[C@H](O)[C@H]1O	0.971 ± 0.098	0.9495 ± 0.0078	1.03	0.923 ± 0.12	0.926 ± 0.034
CC[N+]1(C)CCCC(OC(=O)C(O)(c2ccccc2)c2ccccc2)C1 (stereo not given)	0.945 ± 0.0014	0.949 ± 0.087	0.933 ± 0.091	0.857 ± 0.0071	0.958 ± 0.06
C[C@]12CCC(=O)C(O)=C1CC[C@@H]1[C@@H]2CC[C@]2(C)C(=O)CC[C@@H]12	0.956 ± 0.011	0.996 ± 0.076	0.9485 ± 0.0021	1.01 ± 0.023	1.01 ± 0.073
CNc1ccccc1C(=O)O	0.923 ± 0.12	0.85 ± 0.12	1.004 ± 0.0085	0.931 ± 0.088	1.1 ± 0.078
CC(C)=CCOc1c2occc2cc2ccc(=O)oc12	1.03 ± 0.086	0.997 ± 0.1	1.01 ± 0.014	1.12 ± 0.05	0.998 ± 0.16
CC(=O)Oc1c2c(c(CC=C(C)C)c3c1C(=O)C1=C[C@@H]4CC5C(C)(C)OC(C/C=C(\C)C(=O)O)(C4=O)[C@@]15O3)OC(C)(CCC=C(C)C)C=C2 (stereo not given in full)	0.809 ± 0.046	0.933 ± 0.047	0.913 ± 0.08	0.706 ± 0.067	0.814 ± 0.26
O=C1C[C@@H]2OCC=C3CN4CC[C@]56c7ccccc7N1[C@H]5[C@H]2[C@H]3C[C@H]46	1.06 ± 0.14	0.963 ± 0.015	1.05 ± 0.071	0.927 ± 0.044	0.997 ± 0.089
NC(=O)CN1CCCC1=O	1.02 ± 0.051	1.01 ± 0.092	0.955 ± 0.024	0.925 ± 0.023	1.15 ± 0.05
COc1ccc2c(c1)[C@]13CCCC[C@@H]1[C@H](C2)N(C)CC3	1 ± 0.053	0.992 ± 0.096	1.02 ± 0.035	1.03 ± 0.14	1 ± 0.023
Nc1ccncc1	1.025 ± 0.0071	1.07 ± 0.028	1 ± 0.1	1.03 ± 0.054	1.13 ± 0.071
CCC1(CC)C(=O)C=CNC1=O	0.965 ± 0.016	0.923 ± 0.025	0.926 ± 0.013	1.02 ± 0.09	1.07 ± 0.021
CN(C)C(=S)SSC(=S)N(C)C	0.722 ± 0.25	0.363 ± 0.021	0.997 ± 0.033	0.686 ± 0.13	0.508 ± 0.12
COC(=O)[C@H]1O[C@@H]2C[C@H]3O[C@@H](n4cnc5c(N)ncnc54)[C@H](OC)[C@H]3O[C@@]2(O)[C@@H](O)[C@@H]1O [Herbicidin B]	0.988 ± 0.032	1.04 ± 0.081	1.05 ± 0.021	0.857 ± 0.061	0.945 ± 0.051
COC(=O)C(c1ccccc1)C1CCCCN1 (stereo not given)	1.025 ± 0.0071	1.05 ± 0.064	1.01 ± 0.035	1.03 ± 0.021	1.04 ± 0.088
CC(C)(C)NCC(O)c1ccccc1Cl (stereo not given)	1.045 ± 0.0071	1.04 ± 0.079	1.04 ± 0.028	0.949 ± 0.027	1.06 ± 0.057
CC1CC(Cl)CCC1C(=O)OC(C)(C)C (stereo not given)	0.973 ± 0.052	1.045 ± 0.0071	0.956 ± 0.025	0.976 ± 0.034	0.989 ± 0.03

Source: the supplement of paper PMC6522484
